# Data from PubChem BioAssay (NCATS).
# Results filed as inconclusive are left out. Active and inactive are the calls of the source. Calls follow the shape of the dose curve; as a rule, active = well fitted curve in the direction sought with a large enough effect; inconclusive = small, poorly fitted or top-dose-only effect, or another doubt; inactive = no such curve, though single readings can be large; an effect the other way counts as inactive or inconclusive.
# Assay: qHTS of pediatric cancer cell lines to identify multiple opportunities for drug repurposing: Confirmatory screen for SK-N-MC cells (AID 1347111);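 also: cells exposed to compound for 48 h before the readout; nearly all actives have a fitted effect of over 70% in size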
# Conditions: SK-N-MC cell viability; series mostly up to 45.9 µM
# Method in brief: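 SK-N-MC cells at 500-1,000 cells/well in growth media were pre-incubated 5 h, then exposed to compounds at 11-point dilutions for 48 h at 37 degrees C, 5% CO2. Viability was read as CellTiter-Glo luminescence.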
# Potency is read from the fitted curve at half-maximal effect.
row,Compound,Potency
1,Cc1ccc(C(N)=O)cc1Nc1nccc(-c2cn(C(C)C)c3cnccc23)n1,7590 nM (active)
2,NCC(=O)Nc1ccc(-n2nc(C(F)(F)F)cc2-c2ccc3c(ccc4ccccc43)c2)cc1,329 nM (active)
3,Nc1ccccc1NC(=O)c1ccc(CNc2nccc(-c3cccnc3)n2)cc1,inactive
4,CC(C)c1cnn2c(NCc3ccccc3)cc(N[C@@H](CO)[C@H](O)CO)nc12,585 nM (active)
5,CC(C)c1cc(C(=O)N2Cc3ccc(CN4CCN(C)CC4)cc3C2)c(O)cc1O,585 nM (active)
6,O=C(Cc1ccc(-c2ccc(OCCN3CCOCC3)cc2)cn1)NCc1ccccc1,147 nM (active)
7,Cc1cnc(-c2cnc(NCCNc3ccc(C#N)cn3)nc2-c2ccc(Cl)cc2Cl)[nH]1,11700 nM (active)
8,CS(=O)(=O)N1CCN(Cc2cc3nc(-c4cccc5[nH]ncc45)nc(N4CCOCC4)c3s2)CC1,1700 nM (active)
9,Cc1ccc2nc(NC(=O)CSc3nc4c(c(=O)n3-c3ccccc3)SCC4)sc2c1,11700 nM (active)
10,CC[C@@H]1C(=O)N(C)c2cnc(Nc3ccc(C(=O)NC4CCN(C)CC4)cc3OC)nc2N1C1CCCC1,46.5 nM (active)
11,Cc1cc(C(=O)N2CCN(c3cccc(Cl)c3)CC2)n(-c2ccccc2)n1,2610 nM (active)
12,O=C(NC1CCNCC1)c1[nH]ncc1NC(=O)c1c(Cl)cccc1Cl,3020 nM (active)
13,Cn1c2ccccc2c2c3c(c4c5ccccc5n(CCC#N)c4c21)CNC3=O,465 nM (active)
14,Cc1nc2cnc3ccc(C#Cc4cccnc4)cc3c2n1-c1ccc(C(C)(C)C#N)cc1,1700 nM (active)
15,CCN1CCN(Cc2ccc(-c3cc4c(N[C@H](C)c5ccccc5)ncnc4[nH]3)cc2)CC1,851 nM (active)
16,CC1(C)O[C@@H]2C[C@@H]3[C@H]4C[C@@H](F)C5=CC(=O)C=C[C@]5(C)[C@@]4(F)[C@@H](O)C[C@]3(C)[C@]2(C(=O)CO)O1,293 nM (active)
17,CCOc1cc2ncc(C#N)c(Nc3ccc(F)c(Cl)c3)c2cc1NC(=O)C=CCN(C)C,65.7 nM (active)
18,COc1cccc(-c2ccc(NC(=O)C3=C(C(=O)O)CCC3)c(F)c2)c1,2930 nM (active)
19,CC(=O)Nc1nc(C)c(-c2ccc(Cl)c(S(=O)(=O)NCCO)c2)s1,8270 nM (active)
20,Cn1c(=O)n(-c2ccc(C(C)(C)C#N)cc2)c2c3cc(-c4cnc5ccccc5c4)ccc3ncc21,2330 nM (active)
21,CCC1=C[C@@H]2CN(C1)Cc1c([nH]c3ccccc13)[C@@](C(=O)OC)(c1cc3c(cc1OC)N(C)[C@@H]1[C@@](O)(C(=O)OC)[C@H](OC(C)=O)[C@]4(CC)C=CCN5CC[C@]31[C@@H]54)C2,5220 nM (active)
22,COc1ccc(C=Cc2cc(OC)c(OC)c(OC)c2)cc1O,16.5 nM (active)
23,Cc1cc(Nc2ncnc3ccc(-c4ccc(CNCCS(C)(=O)=O)o4)cc23)ccc1Oc1ccn2ncnc2c1,20800 nM (active)
24,Cc1c(CN2CCN(S(C)(=O)=O)CC2)sc2c(N3CCOCC3)nc(-c3cnc(N)nc3)nc12,827 nM (active)
25,Cc1cnc(Nc2ccc(F)cc2Cl)nc1-c1c[nH]c(C(=O)N[C@H](CO)c2cccc(Cl)c2)c1,inactive
26,COc1cc2c(NC3CCN(C(C)C)CC3)nc(C3CCCCC3)nc2cc1OCCCN1CCCC1,4140 nM (active)
27,CCNC(=O)Nc1ccc2ncc(Nc3ccc(C)cc3)nc2n1,inactive

# Assay: qHTS of pediatric cancer cell lines to identify multiple opportunities for drug repurposing: Confirmatory screen for BT-12 cells (AID 1347112); also: nearly all actives have a fitted effect of over 55% in size
# Conditions: BT-12 rhabdoid tumor cells, viability; series mostly up to 45.9 µM
# Method in brief: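 Viability after 48 h compound treatment at 37C, 500-1,000 cells/well, read as ATP luminescence with CellTiter-Glo. Primary screens used 11-point (MIPE, 0.78 nM-46 µM) or 8-point (NPC, 0.59 nM-46 µM) final concentrations; follow-up screens used 11-point dilutions.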
row,Compound,Potency
1,Cc1ccc(C(N)=O)cc1Nc1nccc(-c2cn(C(C)C)c3cnccc23)n1,13500 nM (active)
2,CC(C)c1cnn2c(NCc3ccccc3)cc(N[C@@H](CO)[C@H](O)CO)nc12,522 nM (active)
3,CC(C)c1cc(C(=O)N2Cc3ccc(CN4CCN(C)CC4)cc3C2)c(O)cc1O,16500 nM (active)
4,CN(C)CCCN=c1c2ccccc2n(C)c2[nH]c(=O)n(C)c(=O)c12,23300 nM (active)
5,Cc1cnc(-c2cnc(NCCNc3ccc(C#N)cn3)nc2-c2ccc(Cl)cc2Cl)[nH]1,inactive
6,Cc1ccc2nc(NC(=O)CSc3nc4c(c(=O)n3-c3ccccc3)SCC4)sc2c1,3290 nM (active)
7,CC[C@@H]1C(=O)N(C)c2cnc(Nc3ccc(C(=O)NC4CCN(C)CC4)cc3OC)nc2N1C1CCCC1,16500 nM (active)
8,O=C(NC1CCNCC1)c1[nH]ncc1NC(=O)c1c(Cl)cccc1Cl,3020 nM (active)
9,Cn1c2ccccc2c2c3c(c4c5ccccc5n(CCC#N)c4c21)CNC3=O,inactive
10,CC(C)(C)NC(=O)[C@H]1CN(Cc2cccnc2)CCN1C[C@@H](O)C[C@@H](Cc1ccccc1)C(=O)N[C@H]1c2ccccc2C[C@H]1O,inactive
11,Cc1nc(Nc2n[nH]c3c2CN(C(=O)N[C@H](CN(C)C)c2ccccc2)C3(C)C)c2sccc2n1,13100 nM (active)
12,Cc1c(NC(=O)OC[C@@H]2COCCN2)cn2ncnc(Nc3ccc4c(cnn4Cc4cccc(F)c4)c3)c12,26100 nM (active)
13,CCN1CCN(Cc2ccc(-c3cc4c(N[C@H](C)c5ccccc5)ncnc4[nH]3)cc2)CC1,26900 nM (active)
14,CC1(C)O[C@@H]2C[C@@H]3[C@H]4C[C@@H](F)C5=CC(=O)C=C[C@]5(C)[C@@]4(F)[C@@H](O)C[C@]3(C)[C@]2(C(=O)CO)O1,73.7 nM (active)
15,CN[C@H]1CCc2cc(OC)c(OC)c(OC)c2-c2ccc(OC)c(=O)cc21,147 nM (active)
16,CCOc1cc2ncc(C#N)c(Nc3ccc(F)c(Cl)c3)c2cc1NC(=O)C=CCN(C)C,208 nM (active)
17,C=CCn1c(=O)c2cnc(Nc3ccc(N4CCN(C)CC4)cc3)nc2n1-c1cccc(C(C)(C)O)n1,10400 nM (active)
18,Cc1c(Cn2c(C)nc3c(C(=O)O)cc(N4CCOCC4)cc32)cccc1C(F)(F)F,inactive
19,COc1cccc(-c2ccc(NC(=O)C3=C(C(=O)O)CCC3)c(F)c2)c1,inactive
20,Cc1cc(Nc2ncnc3ccc(-c4ccc(CNCCS(C)(=O)=O)o4)cc23)ccc1Oc1ccn2ncnc2c1,inactive
21,CN(c1ncccc1CNc1nc(Nc2ccc3c(c2)CC(=O)N3)ncc1C(F)(F)F)S(C)(=O)=O,13100 nM (active)
22,CCNC(=O)Nc1ccc2ncc(Nc3ccc(C)cc3)nc2n1,inactive
